Data from the OligoGym collection.
Also: reference of the scale not given here.

These sequences were tested against PEAR1 (assay: pooled miR-30 sensor sort-seq; sequence = guide strand). Settings: shRNA.
Sequence TAGTAGTGACTGTAGCTCGGAG has a sensor-assay potency score (higher = more potent) of -0.228. Sequence TTGCTGTAGCTATAGCTGTAGC has a sensor-assay potency score (higher = more potent) of -1.31. TTCATCTCCATGTAGCTGCTCT showed a sensor-assay potency score (higher = more potent) of 0.0491. Work on TTGGTGGTGGTAGTGAAGCTTT yielded a sensor-assay potency score (higher = more potent) of -1.22. In the case of TAGCTATAGCTGTAGCTTCGGT, the sensor-assay potency score (higher = more potent) is reported as -1.04. Work on TAGCAGGTCCCGTTCGAGGGGT yielded a sensor-assay potency score (higher = more potent) of -0.75. Sequence TCCATGTAGCTGCTCTCCCGGG has a sensor-assay potency score (higher = more potent) of -1.66. With TCTGGCATGACATACTCGGAGC the sensor-assay potency score (higher = more potent) was -0.939. Sequence TTGCCTTTTTGCCAGTGCCGAT has a sensor-assay potency score (higher = more potent) of -1.65. Sequence TATAGCTGTAGCTTCGGTCCAG has a sensor-assay potency score (higher = more potent) of 0.0436. For ATTGCTGTAGCTATAGCTGTAG, the sensor-assay potency score (higher = more potent) was -0.261. In the case of TTTCACATGAGCAGCGTGCAGA, the sensor-assay potency score (higher = more potent) is reported as -0.314.

What follows are sequences tested against PEBP1 in the same assay as above. Settings: shRNA.
For TTTGATCAAAACATAAATCAGA, the sensor-assay potency score (higher = more potent) was -0.67. For TATACATGCAACACTGAACTGG, the sensor-assay potency score (higher = more potent) was 0.186. For TTCTTTTTTACATTCTGGGTTG, the sensor-assay potency score (higher = more potent) was -0.707. TAACACGTGCCAGCCACCGGGG gave a sensor-assay potency score (higher = more potent) of -1.45. In the case of TAATCGGAGAGGACTGTGCCAC, the sensor-assay potency score (higher = more potent) is reported as -0.276. In the case of TAAAATCACATTGTGTACCATT, the sensor-assay potency score (higher = more potent) is reported as -0.719. Work on TATTATACATGCAACACTGAAC yielded a sensor-assay potency score (higher = more potent) of -0.804. Work on TAAACCAGCCAGACATAGCGGT yielded a sensor-assay potency score (higher = more potent) of -0.718. In the case of TGCTCTATCACTGTAGACCTGG, the sensor-assay potency score (higher = more potent) is reported as 0.029. Sequence ATACATGCAACACTGAACTGGG has a sensor-assay potency score (higher = more potent) of 0.364. In the case of TATCACTGTAGACCTGGTCTTT, the sensor-assay potency score (higher = more potent) is reported as -0.444. TTTCTTTTTTACATTCTGGGTT showed a sensor-assay potency score (higher = more potent) of 0.0306.
